# Most compounds without a hit are left out; they make up all but 5.2% or so of the library.
# SKN-1 block = blocks SKN-1 activity in C. elegans; C. elegans VP596 Pgst-4::GFP/RFP ratio, acrylamide-induced, 24 h; inhibition, % at 21.8 µM; hit rate 0.49% among 360,000;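 active = interference check ratio from 0.5 to 1.5 plus GFP to RFP signal ratio inhibition reaching or exceeding a fixed threshold, cut at about 30% in these data, passing the limit was not always enough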
# esBAF inh = inhibitors of esBAF chromatin remodeling in mouse ES cells; Bmi1-luciferase knock-in reporter, 24 h; 100% = twice the neutral-well signal; reporter increase, % at 12.5 µM; hit rate 2% among 350,000; AID 602393; in the data active = activation above about 40%; inconclusive = no clear call, values can overlap the other calls;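 also: 0% = median of the plate's neutral control wells and 100% = double that signal; a rise in the Bmi1 reporter signal indicates esBAF inhibition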
# Vif inh = blocks HIV Vif function; HEK293T cells, Vif self-association by quenched fluorescence, imaging, 24 h; inhibition, % at 7.49 µM; hit rate 0.35% among 340,000; in the data active = inhibition above about 50%, passing the limit was not always enough; inconclusive = no clear call, values can overlap the other calls; inactive = below about 31%
# NadD inh = blocks S. aureus nicotinate mononucleotide adenylyltransferase | purified NadD enzyme, colorimetric absorbance read-out | inhibition, % at 20 µM | hit rate 0.78% among 360,000 | AID 602399; in the data active = inhibition above about 26%
# SMARCA2 activ = SMARCA2 function activation, primary screen | MG213 cells, MMTV-luciferase reporter, dexamethasone, overnight | activation, % at 9.1 µM | hit rate 1% among 370,000; in the data active = activation above about 7.8%;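 also: 0% = vehicle wells and 100% = reference activator wells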
# GRIN3A LBD mod = modulates the human NR3A ligand-binding domain; NR3A LBD differential scanning fluorimetry, Tm shift; 0% = protein alone, 100% = glycine-bound protein; Tm shift relative to glycine control, % at 25 µM; hit rate 2.5% among 340,000; AID 1259313;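 active = melting temperature shift of at least 10% of the positive control shift, at one fixed dose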
# esBAF Ring1 qPCR = de-represses Ring1 in mouse ESCs, confirming esBAF inhibition | shares compounds with esBAF inh | mouse ESC E14, Ring1 mRNA RT-qPCR fold change | fold change at 33 µM | 550 tested, under 10 active;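 active = Ring1 gene expression raised more than 2-fold over untreated cells in both replicates at either tested dose; inconclusive = only one replicate above 2-fold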;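 also: Ring1 transcript normalised to actin housekeeping signal by TaqMan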
# esBAF Fgf4 qPCR = esBAF inhibition confirmed by Fgf4 repression; Fgf4 expression fold change at 33 µM; shares compounds with esBAF inh; hit rate 4% among 550; mouse ESC E14, Fgf4 mRNA qPCR fold change; hits give low values;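 active = Fgf4 expression under 0.8 fold of control in both repeat measurements at one or both tested doses; inconclusive = under 0.8 fold in just a single repeat measurement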;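 also: Fgf4 transcript normalised to actin in duplex TaqMan qPCR; cells exposed to compound for 24 h before lysis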
# esBAF Bmi1 qPCR = esBAF inhibition confirmed by Bmi1 de-repression | fold change at 33 µM | 550 tested, under 10 active | shares compounds with esBAF inh | mouse ESE14 ES cells, Bmi1 mRNA qPCR fold; hits give high values | AID 743180;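 active = Bmi1 expression fold change above 6 at either tested concentration, seen in replicate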;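 also: higher fold means more Bmi1 de-repression and stronger esBAF inhibition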
# A549 cytotox = cytotoxicity in A549 cells. plate reader. 550 tested, under 10 active. cell viability change % (negative = cytotoxic), % at 25 µM, hits read low. shares compounds with esBAF inh; call rule not given here
# HepG2 tox SP = HepG2 cell cytotoxicity at single point; hit rate 4% among 550; plate reader; hits give low values; activity change, negative = inhibition, % at 25 µM; shares compounds with esBAF inh; in the data active = activity change below about -50%
# HEK293 cytotox SP = cytotoxicity in HEK293 cells. plate reader. shares compounds with esBAF inh. hit rate 3% among 550. activity change, negative = inhibition, % at 25 µM, hits read low; in the data active = activity change below about -38%, passing the limit was not always enough
# An asterisk follows results filed as active; u = inconclusive; x = not tested or not shown.
SMILES,SKN-1 block,esBAF inh,Vif inh,NadD inh,SMARCA2 activ,GRIN3A LBD mod,esBAF Ring1 qPCR,esBAF Fgf4 qPCR,esBAF Bmi1 qPCR,A549 cytotox,HepG2 tox SP,HEK293 cytotox SP
c1ccc(-c2nnc3oc(-c4cccs4)nn23)cc1,13,166*,-5,1,0,x,1.2,u,2.8,-9,-39,-12
Cc1ccnc(NC(=O)c2ccc(Cl)c(S(=O)(=O)N3CCCC3)c2)c1,19,x,-7,4,1,-2,x,x,x,x,x,x
CN(C)c1ccc(C=NN2CCCCCC2)cc1,-2,75*,2,2,5,2,1.2,0.87,1.3,-6,-5,-4
O=C(N/N=C/c1ccccn1)c1ccc(NC(=O)c2cccc([N+](=O)[O-])c2)cc1,3,x,0,19,1,2,x,x,x,x,x,x
C[C@H]1CN([C@@H](C)CO)C(=O)c2cc(NC(=O)NC3CCCCC3)ccc2O[C@H]1CN(C)C,x,-2,x,x,x,x,x,x,x,x,x,x
O=c1c(-c2nc3ccccc3s2)cccn1Cc1ccc(Cl)cc1,-6,67*,-10,1,0,-6,1,0.98,1.4,-10,3,-16
COc1cccc(-c2nc(-c3ccc(NC(=O)c4cccs4)cc3)no2)c1,13,62*,-16,-5,4,15*,1.1,0.86,1.5,-15,-6,-18
CCn1c(C)nc2cc(C(=O)NN=Cc3ccccc3OC(F)F)ccc21,5,79*,-2,-1,-1,-1,1.1,1.2,1.4,-11,-26,-11
N/C(=N\OC(=O)COc1ccccc1)c1ccncc1,-8,x,-6,-1,1,0,x,x,x,x,x,x
Nc1cc2c3ccccc3ccc2c2ccccc12,7,79*,19,-3,-7,8,0.64*,0.48*,37*,-11,-20,-119*
CCNC(=O)[C@H]1[C@H](CO)[C@H]2Cn3c(ccc(-c4cccc(F)c4)c3=O)[C@@H]1N2C(C)=O,x,0,x,x,x,x,x,x,x,x,x,x
CC(=O)c1sc(NC(=O)c2ccc(F)c(F)c2)nc1C,-4,8,-6,14,0,-2,x,x,x,x,x,x
COc1cccc(NC(=O)C2CC2)c1,12,9,3,-1,1,-1,x,x,x,x,x,x
O=S(=O)(N[C@H]1CC[C@H](CCn2cc(C3CC3)nn2)O[C@H]1CO)c1ccc(F)cc1,x,2,x,x,x,x,x,x,x,x,x,x
O=C(O)c1ccc(N/N=C/c2cccc3nccnc23)cc1,-12,65*,0,-1,3,0,1.2,0.85,1.8,-13,-29,6
COc1cc(/C=N/n2c(-c3ccccc3)n[nH]c2=S)ccc1O,-3,0,-2,-5,-1,2,x,x,x,x,x,x
COc1cccc(-c2ccc3c(c2)[C@H]2[C@H](CCN2C(=O)c2ccc(F)cc2)[C@@H](CO)N3C)c1,x,0,x,x,x,x,x,x,x,x,x,x
COCCCn1c(SCC(N)=O)nnc1-c1ccccc1,6,-7,9,-2,-2,0,x,x,x,x,x,x
C[C@@H]1CN([C@H](C)CO)C(=O)c2cccc(NC(=O)NC3CCCCC3)c2O[C@@H]1CN(C)S(=O)(=O)c1cn(C)cn1,x,3,x,x,x,x,x,x,x,x,x,x
CCn1c(COc2ccccc2C)nc2ccccc21,-1,65*,-4,-7,3,0,1.1,0.94,1.8,-7,1,-14
CCOC(=O)N(C)C[C@H]1OCc2ccccc2-c2c(n(C)c3ccccc23)C(=O)N([C@@H](C)CO)C[C@H]1C,x,0,x,x,x,x,x,x,x,x,x,x
Cc1ccc(OCn2c(=O)sc3ccccc32)cc1,6,66*,-5,-4,x,0,1.1,1.2,1.4,-10,-11,-16
COc1cc(/C=C/c2ccccc2)cc(OC)c1,-5,68*,13,-5,7,0,0.89,0.99,1.3,-12,-19,-11
Cc1ccc(NC(=O)C2CCCN(c3ncccn3)C2)cc1F (stereo unspecified),8,73*,-7,-5,6,2,1.3,u,1.6,0,-18,-7
Cn1c(/C(C#N)=C(\O)c2ccc(Cl)s2)nc2ccccc21,6,70*,9,3,3,1,1.4,u,1.6,6,8,27
SMILES,SKN-1 block,esBAF inh,Vif inh,NadD inh,SMARCA2 activ,GRIN3A LBD mod,esBAF Ring1 qPCR,esBAF Fgf4 qPCR,esBAF Bmi1 qPCR,A549 cytotox,HepG2 tox SP,HEK293 cytotox SP
Clc1ccc(-c2csc(N3CCSCC3)n2)cc1,50*,76*,32,-3,4,4,0.99,0.87,1.7,-7,-11,-11
CN1C(=O)c2cc(NC(=O)c3ccc(C(F)(F)F)cc3)ccc2OC[C@@H]2O[C@H](CC(=O)O)CC[C@@H]21,x,-3,x,x,x,x,x,x,x,x,x,x
COc1cccc(OCc2cc(C(=O)N(C)Cc3nc4ccccc4[nH]3)no2)c1,9,69*,u,-1,4,0,1.3,u,1.7,-2,-23,-18
Cc1noc(C)c1NC(=O)Nc1ccc2c(c1)C(=O)N([C@@H](C)CO)C[C@@H](C)[C@@H](CN(C)Cc1ccc(C(F)(F)F)cc1)OCCCC[C@@H](C)O2,x,0,x,x,x,x,x,x,x,x,x,x
COc1ccc(C2C3=C(CC(C)(C)CC3=O)Nc3cc4c(cc32)OCO4)cc1 (stereo unspecified),8,x,4,6,-1,1,x,x,x,x,x,x
O=C1c2ccccc2C2N1CCCN2C(=O)c1sc2ccccc2c1Cl (stereo unspecified),8,64*,-4,-3,-2,x,1,0.95,1.8,15,-7,-25
CC=Cc1ccc2n(c1=O)C[C@@H]1[C@@H](CO)[C@H](C(=O)NC3CCCCC3)N(C(=O)C3CC3)[C@H]21 (mixture of isomers),x,0,x,x,x,x,x,x,x,x,x,x
COc1ccc(NC(=O)c2ccc3ccccc3c2OC)cc1,3,75*,2,-11,6,0,1.1,0.93,2.3,0,-33,-6
COc1cccc(N2CCN(C(=O)c3ccc4nc(N5CCCCC5)sc4c3)CC2)c1,4,64*,-3,-2,1,-3,1.1,u,1.1,-4,8,-22
Cc1cc(-c2nc3ccccc3[nH]2)ccc1N,8,12,-2,1,7,-5,x,x,x,x,x,x
